Activity calls are given as the source filed them.

Assay [1] has as its target Albumin (Bos taurus) (UniProt P02769). Put plainly: bovine serum albumin binders on microarray, profiling panel, artefact control for SMM control protein annotation, biochemical, small-molecule microarray, Alexa647 label, 635/667 nm fluorescence (AID 1118).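 Note: score merges 667 nm emission intensity and signal-to-noise per printed compound spot.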 The conditions noted are these: BSA-A647 binding, fluorescence 635 nm, higher = more signal.
Assay [2] in a line: small-molecule microarray binders of probe aXIP, primary screen, biochemical, NeuroSMM set, 635/667 nm fluorescence (AID 1119).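 Note: probe is the protein aXip251-270 applied at 1 µg/mL to compound-printed slides; binding of probe to printed compounds measured as 667 nm fluorescence plus signal to noise.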 Conditions: higher = more signal, called active from +8 up or from −8 down.
A short description of assay [3]: small-molecule binders of probe aNOTCH3, primary screen, biochemical, small-molecule microarray, 635/667 nm fluorescence (AID 1120).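 Note: probe is a biotin-tagged antibody raised against NOTCH3 rather than NOTCH3 protein; score merges spot fluorescence near 667 nm with spot signal to noise.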 The conditions noted are these: higher = more signal.
A short description of assay [4]: small-molecule binders of probe aNOTCH2, primary screen, biochemical, small-molecule microarray, 635/667 nm fluorescence (AID 1121).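 Note: score merges feature fluorescence read at 667 nm with its signal to noise.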 Conditions: higher = more signal.
For assay [5], the target named is Carbonic anhydrase 2 (Homo sapiens) (UniProt P00918). Nature of the assay: CAII small-molecule binders, profiling panel, biochemical, small-molecule microarray, Alexa647-labelled CAII (AID 1122). The conditions noted are these: CAII-A647 binding fluorescence, higher = more signal.
Assay [6] is described as follows: COS7 lysate on small-molecule microarray, probe aHis, 635 nm (AID 1123).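 Note: z-score combines 667nm fluorescence intensity with signal-to-noise per printed compound spot.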 Conditions: COS7 cell lysate, fluorescence, higher = more signal.
Assay [7] is described as follows: compound binding in COS7 lysate, probe aLAP1, primary screen, cell lysate, small-molecule microarray (AID 1124).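 Note: lysate comes from COS7 cells expressing LAP1 and is applied at 0.3 µg/mL; score merges spot fluorescence near 667 nm with signal-to-noise over triplicate slides.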 Conditions: probe aLAP1, fluorescence, higher = more signal.
Assay [8] relates to Sam68 (KHDRBS1). Nature of the assay: Sam68 small-molecule binders, primary screen, biochemical, small-molecule microarray, 635 nm fluorescence (AID 1125).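 Note: score merges 667 nm channel intensity with signal to noise over triplicate slides.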 The conditions noted are these: small-molecule microarray binding, higher = more signal.
Assay [9] concerns Chordin-like protein 2 (CHRDL2). Nature of the assay: CHRDL2 small-molecule binders, primary screen, biochemical, small-molecule microarray, 635 nm fluorescence (AID 1126).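 Note: printed compound slides probed with Chrdl2 protein at 4 µg/mL for 1 h at 4 C; score merges 667 nm emission intensity with signal to noise over three replicate slides.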 Conditions: small-molecule microarray binding, fluorescence 635 nm; higher = more signal.
The target in assay [10] is Concanavalin-A (Canavalia ensiformis) (UniProt P02866). Put plainly: ConA small-molecule binders, primary screen, artefact control for SMM control protein annotation, biochemical, small-molecule microarray, Alexa647 label, 635 nm (AID 1127).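 Note: z combines 667 nm emission intensity with signal-to-noise across three replicate slides.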 The conditions noted are these: ConA-A647 binding fluorescence, higher = more signal.
Assay [11] can be described thus: anti-His antibody binders, primary screen, artefact control for SMM control protein annotation, biochemical, small-molecule microarray, 635 nm fluorescence (AID 1128).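 Note: score merges feature fluorescence with signal-to-noise for each printed compound spot.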 The conditions noted are these: anti-His Alexa647 antibody binding, higher = more signal.
Assay [12] concerns Human papillomavirus type 1a E7 protein (residues 1-88). Put plainly: HPV1a E7 small-molecule binders, primary screen, biochemical, small-molecule microarray, residues 1-88, 635 nm (AID 1129). Conditions: small-molecule microarray binding, fluorescence 635 nm; higher = more signal.
Assay [13] deals with Focal adhesion kinase 1 (Homo sapiens) (UniProt Q05397). Nature of the assay: small-molecule microarray binders of FAK, primary screen, biochemical, 635/667 nm fluorescence, BSA, DTT (AID 1130).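 Note: composite of spot emission at 667 nm and signal to noise over triplicate slides.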 Conditions: PTK2 binding, 635 nm fluorescence, higher = more signal.
The subject of assay [14] is Fibrinogen (Alexa647-labelled). Nature of the assay: fibrinogen binders on compound microarrays, profiling panel, artefact control for SMM control-protein annotation, biochemical, small-molecule microarray, 635/667 nm fluorescence (AID 1131).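 Note: z-score merges 667 nm fluorescence with per-spot signal-to-noise over triplicate slides.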 The conditions noted are these: fibrinogen-A647 binding fluorescence, higher = more signal.
In assay [15] the target is Follistatin (Homo sapiens) (UniProt P19883). Nature of the assay: follistatin binders on small-molecule microarrays, primary screen, biochemical, small-molecule microarray, 635/667 nm fluorescence (AID 1132). The conditions noted are these: FST binding, 635 nm fluorescence, higher = more signal.
For assay [16], the target named is Fibroblast growth factor 2 (Homo sapiens) (UniProt P09038). Put plainly: FGF2 binders on small-molecule microarrays, primary screen, biochemical, small-molecule microarray, 635/667 nm fluorescence (AID 1133). Conditions: small-molecule microarray binding, FGF2, fluorescence 635/667; higher = more signal.
The nature of assay [17]: mitochondrial membrane potential change in A549 cells, profiling panel, cell-based, JC-1 fluorescence, basal, 24 h, 100 nL (AID 1138).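 Note: A549 lung adenocarcinoma cells under basal conditions with no added stimulus; test concentration not given here.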 Conditions: higher = more signal.
The test system of assay [18] is Lefty1. Put plainly: Lefty1 binders on small-molecule microarrays, primary screen, biochemical, small-molecule microarray, 635/667 nm fluorescence (AID 1139). The conditions noted are these: small-molecule microarray binding, fluorescence 635/667; higher = more signal.
In assay [19] the test system is wheat germ agglutinin (Triticum aestivum), Alexa647-labelled. Put plainly: wheat germ agglutinin binders on compound microarrays, profiling panel, artefact control for SMM control-protein annotation, biochemical, small-molecule microarray, 635/667 nm fluorescence (AID 1140).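 Note: score merges 667 nm feature emission with signal to noise over triplicate slides.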 Conditions: WGA-A647 binding, 635 nm fluorescence, higher = more signal.
Assay [20] addresses Luciferin 4-monooxygenase (Photinus pyralis) (UniProt P08659). Put plainly: firefly luciferase enzyme inhibitors, primary screen, biochemical, luminescence, purified enzyme, 2006 set (AID 1141).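 Note: cell-free assay with purified firefly luciferase at 100 ng per well in PBS; test concentration not given here.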 Conditions: SteadyGlo luminescence, 30 min, higher = more signal, called active from +8 up or from −8 down.

Concanavalin-A (Canavalia ensiformis), sequence (P02866 whole entry, looked up): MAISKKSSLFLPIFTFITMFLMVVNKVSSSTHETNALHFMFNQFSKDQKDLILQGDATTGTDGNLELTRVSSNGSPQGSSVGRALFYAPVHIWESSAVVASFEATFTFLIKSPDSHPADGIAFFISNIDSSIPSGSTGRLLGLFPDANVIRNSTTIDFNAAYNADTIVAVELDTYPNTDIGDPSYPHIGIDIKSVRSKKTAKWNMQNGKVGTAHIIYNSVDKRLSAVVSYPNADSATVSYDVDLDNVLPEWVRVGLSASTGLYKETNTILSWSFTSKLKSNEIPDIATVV
Luciferin 4-monooxygenase (Photinus pyralis), sequence (P08659 whole entry, looked up): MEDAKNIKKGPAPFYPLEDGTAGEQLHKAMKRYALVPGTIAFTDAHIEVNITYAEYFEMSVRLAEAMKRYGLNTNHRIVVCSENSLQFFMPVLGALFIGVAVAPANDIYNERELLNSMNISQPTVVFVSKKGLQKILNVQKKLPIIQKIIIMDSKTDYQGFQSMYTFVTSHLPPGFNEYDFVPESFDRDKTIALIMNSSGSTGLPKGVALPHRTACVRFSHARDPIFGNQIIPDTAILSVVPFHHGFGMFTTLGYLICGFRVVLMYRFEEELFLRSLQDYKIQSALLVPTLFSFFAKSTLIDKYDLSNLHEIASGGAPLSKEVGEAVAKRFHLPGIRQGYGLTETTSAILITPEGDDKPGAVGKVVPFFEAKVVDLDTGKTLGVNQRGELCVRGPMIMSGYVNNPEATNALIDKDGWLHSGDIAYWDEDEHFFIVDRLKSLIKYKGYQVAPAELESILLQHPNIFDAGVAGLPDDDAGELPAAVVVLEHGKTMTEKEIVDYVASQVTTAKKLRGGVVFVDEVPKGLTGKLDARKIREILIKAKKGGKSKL
Follistatin (Homo sapiens), sequence (P19883 whole entry, looked up): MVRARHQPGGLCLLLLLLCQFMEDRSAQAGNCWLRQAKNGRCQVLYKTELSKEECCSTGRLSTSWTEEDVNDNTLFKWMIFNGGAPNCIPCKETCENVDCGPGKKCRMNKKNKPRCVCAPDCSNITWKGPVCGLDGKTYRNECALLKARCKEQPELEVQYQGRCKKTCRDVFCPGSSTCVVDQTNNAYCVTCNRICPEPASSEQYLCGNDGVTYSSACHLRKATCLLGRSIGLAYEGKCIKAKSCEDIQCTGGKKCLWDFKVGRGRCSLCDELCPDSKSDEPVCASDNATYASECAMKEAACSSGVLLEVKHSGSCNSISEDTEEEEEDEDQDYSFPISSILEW
Albumin (Bos taurus), sequence (P02769 whole entry, looked up): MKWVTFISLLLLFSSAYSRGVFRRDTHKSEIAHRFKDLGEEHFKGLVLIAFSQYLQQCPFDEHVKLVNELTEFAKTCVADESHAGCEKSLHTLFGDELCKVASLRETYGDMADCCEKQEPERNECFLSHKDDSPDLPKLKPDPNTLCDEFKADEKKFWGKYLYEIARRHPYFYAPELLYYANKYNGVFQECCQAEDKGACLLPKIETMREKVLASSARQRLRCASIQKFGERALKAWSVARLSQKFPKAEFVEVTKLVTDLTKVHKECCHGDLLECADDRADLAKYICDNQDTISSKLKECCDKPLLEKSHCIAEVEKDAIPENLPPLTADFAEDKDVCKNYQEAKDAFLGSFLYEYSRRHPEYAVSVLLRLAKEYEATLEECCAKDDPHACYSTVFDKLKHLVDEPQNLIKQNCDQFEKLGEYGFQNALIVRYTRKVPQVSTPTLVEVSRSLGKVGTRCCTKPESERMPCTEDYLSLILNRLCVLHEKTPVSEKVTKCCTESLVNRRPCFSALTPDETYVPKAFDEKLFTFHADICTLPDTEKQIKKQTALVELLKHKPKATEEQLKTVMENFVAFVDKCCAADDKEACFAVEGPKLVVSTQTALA
Fibroblast growth factor 2 (Homo sapiens), sequence (P09038 whole entry, looked up): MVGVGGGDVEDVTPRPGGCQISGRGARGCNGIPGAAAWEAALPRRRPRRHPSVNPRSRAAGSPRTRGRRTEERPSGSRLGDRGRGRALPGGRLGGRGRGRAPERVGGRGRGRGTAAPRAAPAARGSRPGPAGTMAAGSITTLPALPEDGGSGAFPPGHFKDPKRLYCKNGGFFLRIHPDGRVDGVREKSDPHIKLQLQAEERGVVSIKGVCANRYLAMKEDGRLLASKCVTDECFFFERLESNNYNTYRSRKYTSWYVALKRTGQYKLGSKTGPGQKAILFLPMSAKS
Focal adhesion kinase 1 (Homo sapiens), sequence (Q05397 whole entry, looked up): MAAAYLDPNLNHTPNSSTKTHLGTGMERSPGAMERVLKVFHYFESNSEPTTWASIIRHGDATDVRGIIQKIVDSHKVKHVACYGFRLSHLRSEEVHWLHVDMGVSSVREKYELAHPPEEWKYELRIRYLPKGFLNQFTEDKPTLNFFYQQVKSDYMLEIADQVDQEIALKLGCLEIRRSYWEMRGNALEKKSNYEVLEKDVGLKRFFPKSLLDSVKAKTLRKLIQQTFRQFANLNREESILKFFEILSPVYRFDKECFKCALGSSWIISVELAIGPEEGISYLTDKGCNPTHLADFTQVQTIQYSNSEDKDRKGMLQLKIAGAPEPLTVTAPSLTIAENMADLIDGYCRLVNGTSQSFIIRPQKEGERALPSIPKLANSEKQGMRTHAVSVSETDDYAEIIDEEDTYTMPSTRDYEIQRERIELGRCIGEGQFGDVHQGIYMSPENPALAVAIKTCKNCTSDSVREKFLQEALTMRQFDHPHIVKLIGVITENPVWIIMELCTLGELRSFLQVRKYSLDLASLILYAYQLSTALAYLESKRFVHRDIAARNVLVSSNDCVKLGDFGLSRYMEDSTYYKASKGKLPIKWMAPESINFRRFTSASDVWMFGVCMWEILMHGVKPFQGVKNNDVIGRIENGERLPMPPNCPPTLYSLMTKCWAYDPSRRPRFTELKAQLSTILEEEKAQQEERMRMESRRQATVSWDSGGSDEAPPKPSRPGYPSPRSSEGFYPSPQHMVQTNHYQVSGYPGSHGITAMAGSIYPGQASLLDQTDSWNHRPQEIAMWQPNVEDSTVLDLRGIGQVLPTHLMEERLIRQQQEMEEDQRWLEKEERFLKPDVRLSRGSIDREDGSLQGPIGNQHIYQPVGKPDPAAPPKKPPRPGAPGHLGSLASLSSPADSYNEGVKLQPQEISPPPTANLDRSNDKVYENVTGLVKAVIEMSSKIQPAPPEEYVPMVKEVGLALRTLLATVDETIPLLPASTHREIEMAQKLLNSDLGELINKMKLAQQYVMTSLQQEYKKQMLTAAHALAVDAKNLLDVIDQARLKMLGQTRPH

Turning to `C=C[C@H](C)[C@@H](OC(=O)Nc1ccc(SC)cc1)c1ccc(O)c2ccccc12`, the composite z-score was 0.0219 in assay [1]; 0.0636 in assay [3]; -0.0928 in [4]; 0.609 in [5]; 1.84 in [6]; 0.188 in assay [7]. The composite z-score came to 1.32 in [8]; 1.13 in [9]; 1.02 in assay [10]; 3.14 in assay [11]; 1.24 in [12]; 0.183 in assay [13]. For the same molecule, the composite z-score in assay [14] is 0.294; in assay [15] it was 1.37; in [16], 1.54; in [18] it was 1.1; in assay [19], 0.108. Also, the composite Z-score in assay [2] is -0.552 (inactive). Further, the z-score in assay [17] is -1.7; in [20], -2.61 (inactive).
As for `COc1ccc([Si](C)(C)[C@H]2[C@H](CCO)O[C@@]3(C(=O)N(Cc4ccccc4)c4ccc(N5CCCCC5=O)cc43)[C@@H]2C)cc1`, the composite z-score in assay [1] was 0.78; in [3], -0.0918; in [4] it was -0.133; in assay [5] it was 0.342; in assay [6], 0.376; in [7], 0.237. For the same molecule, the composite z-score was 0.965 in assay [8]; 0.207 in assay [9]; 0.905 in assay [10]; 1.49 in assay [11]; 0.435 in assay [12]; 0.208 in assay [13]. Moreover, the composite z-score in [14] amounted to 0.94; in assay [15], 1.28; in assay [16], 1.28; in [18], 0.628; in assay [19], 0.768. For the same molecule, the composite Z-score in [2] was 0.388 (inactive). Further, the z-score in assay [17] was 2.23; in assay [20], -1.08 (inactive).
Consider `COC(=O)[C@]1(Cc2ccccc2)N=C(c2ccc(OCCCO)cc2)O[C@@H]1c1ccccc1N=[N+]=[N-]`, for which the composite z-score in assay [1] is 0.165; in assay [3], -0.0391; in [4] it was -0.122; in [5], 0.279; in assay [6], 1.59; in assay [7], 0.209. The composite z-score in assay [8] is 0.3; in assay [9], 0.315; in assay [10], 0.666; in [11], 1.15; in assay [12] it was 1.2; in assay [13], 0.442. In addition, the composite z-score in assay [14] was determined as 0.863; in assay [15], 1.36; in [16], 1.29; in assay [18], 0.83; in [19], 0.464. Also, the composite Z-score in [2] was -0.181 (inactive). The z-score was -1.24 in assay [17] and -4.8 (inactive) in [20].
`CN1C(=O)C2C=CC(C(O)c3ccc(F)cc3)N(N(c3ccccc3)c3ccccc3)C2C1=O` (stereo not given): the composite z-score was determined as 0.698 in assay [1]; 0.206 in assay [3]; 0.0264 in assay [4]; 0.506 in [5]; 2.82 in assay [6]; 0.0833 in assay [7]. Besides, the composite z-score in assay [8] was -0.0714; in assay [9] it was -0.69; in [10] it was 0.324; in assay [11], 0.202; in assay [12], 0.619; in [13] it was 0.0202. Further, the composite z-score in [14] is -1.13; in assay [15], 0.605; in assay [16], -0.615; in assay [18] it was -0.128; in assay [19], 0.296. In addition, the composite Z-score in [2] was 2.43 (inactive). In addition, the figures for the z-score in [17] and in [20] were 0.351 and 0.0492 (inactive), respectively.
For `O=C1C[C@@](C(=O)NCc2ccccc2)(c2ccc([N+](=O)[O-])cc2)[C@@H](c2ccc(CO)cc2)N1CC12CC3CC(CC(C3)C1)C2`, the composite z-score in assay [1] is -0.0057; in [3], -0.128; in assay [4], -0.14; in [5] it was 0.479; in assay [6], 1.37; in assay [7], 2.12. Moreover, the composite z-score was 1.31 in assay [8]; 0.119 in assay [9]; 0.89 in [10]; 0.729 in [11]; 1.19 in assay [12]; 1.42 in assay [13]. For the same molecule, the composite z-score is -0.151 in assay [14]; 1.33 in assay [15]; 1.46 in [16]; 0.943 in assay [18]; 0.162 in assay [19]. In assay [2], the composite Z-score is -0.36 (inactive). Moreover, the z-score in [17] is 1.44; in [20], -0.756 (inactive).

Values taken from PubChem BioAssay.
